# Assay results from PubChem BioAssay AID720697 (Broad Institute, 2013).
# Entries with a potency or affinity are not part of this list. Inconclusive results are not listed. Activity calls are given as the source filed them.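 Rule for the calls: active = signal loss with fitted half-maximal concentration at or below twice the top valid tested dose in every test run; inconclusive = runs disagree, flat 30 to 70% signal loss, or poor fit; inactive = all runs flat, opposite direction, or potency beyond limit.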
# Assay: general mammalian cell viability loss – inhibitor set, cherry-pick, set 2, cytotoxicity control for miR-122 modulator project, dose response (AID 720697);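 note: 0% = median of neutral control wells and -100% = MG132 positive control wells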
# Details: HEK293T viability, CellTiter-Glo luminescence, 48 h; series mostly up to 26 µM
SMILES,outcome,"activity change, negative = cytotoxicity"
COc1cccc(NC(=O)C[C@@H]2CC[C@@H]3[C@@H](COc4ccc(NS(=O)(=O)c5cccc(F)c5)cc4C(=O)N3C)O2)c1,inactive,
CCNC(=O)C[C@H]1CC[C@@H]2[C@H](COc3ccc(NC(=O)c4cccs4)cc3C(=O)N2C)O1,inactive,
C[C@H](CO)N1C[C@H](C)[C@H](CN(C)C(=O)Nc2cccc3ccccc23)Oc2ncc(C#Cc3ccc(C(F)(F)F)cc3)cc2C1=O,inactive,
CN(C)CCNc1ncnc2c1sc1nc(-c3ccccc3)c3c(c12)CCCC3,inactive,
C[C@@H]1CCCCO[C@@H](CN(C)CC2CCCCC2)[C@H](C)CN([C@@H](C)CO)C(=O)c2cc(NC(=O)Nc3cccc4ccccc34)ccc2O1,inactive,
CCOc1cc(C(=O)NC(C)COC)cc(OCC)c1OCC (centres undefined),inactive,
CC(C)C(=O)Nc1ccc2c(c1)C(=O)N(C)[C@@H]1CC[C@H](CC(=O)NCc3cccc(F)c3)O[C@H]1CO2,inactive,
CCC(=O)NC[C@H]1[C@H](c2ccc(C3=CCCC3)cc2)[C@H](CO)N1C(C)=O,inactive,
C[C@@H]1CN([C@@H](C)CO)S(=O)(=O)c2ccc(/C=C/c3ccccc3)cc2O[C@@H]1CN(C)C(=O)c1cccnc1,inactive,
O=C(CNCCC1=CCCCC1)Nc1ccccc1N1CCCCCC1,inactive,
COc1ccc(N2CCc3c(C)nc4c(OC)cc(OC)cc4c32)c(OC)c1,inactive,
COCCNC(=O)C[C@H]1CC[C@@H]2[C@@H](COc3ccc(NS(=O)(=O)c4ccc(Cl)cc4)cc3C(=O)N2C)O1,inactive,
COc1ccccc1C#Cc1cnc2c(c1)C(=O)N([C@H](C)CO)C[C@H](C)[C@@H](CN(C)C(=O)c1ccc3c(c1)OCO3)O2,inactive,
COc1cccc(CNC(=O)C[C@@H]2CC[C@H]3[C@H](COc4ccc(NC(C)=O)cc4C(=O)N3C)O2)c1,inactive,
COCC(=O)N(C[C@@H]1[C@@H](c2ccccc2)[C@H](CO)N1C(=O)NC(C)C)C(C)C,inactive,
CN1C(=O)c2cc(NS(=O)(=O)c3ccc(Cl)cc3)ccc2OC[C@@H]2O[C@H](CC(=O)N3CCc4ccccc4C3)CC[C@H]21,inactive,
Cc1nn(C)cc1NC(=O)C[C@H]1CC[C@H]2[C@H](COc3ccc(NC(=O)c4cccc(F)c4)cc3C(=O)N2C)O1,inactive,
CCN(C[C@@H]1[C@@H](c2ccc(C3=CCCCC3)cc2)[C@@H](CO)N1CC1CC1)C(C)=O,inactive,
Cc1ccccc1-c1ccc([C@@H]2[C@H](CO)N3CCCCN(C(=O)Nc4cccc(F)c4)C[C@@H]23)cc1,inactive,
CCOc1ccc(CCNC(=O)C2CCN(S(=O)(=O)N3CCC(C)CC3)CC2)cc1OCC,inactive,

SMILES,outcome,"activity change, negative = cytotoxicity"
CC(C)CC#Cc1ccc2c(c1)O[C@H](CN(C)C(=O)c1cnccn1)[C@H](C)CN([C@@H](C)CO)S2(=O)=O,inactive,
O=C(Nc1ccccc1F)N1C[C@H]2[C@@H](c3ccccc31)[C@@H](CO)N2C(=O)C1CC1,inactive,
CC(C)NC(=O)Nc1ccc2c(c1)C(=O)N(C)[C@@H]1CC[C@H](CC(=O)NCC(F)(F)F)O[C@H]1CO2,inactive,
COc1cccc(-c2nn(-c3ccccc3)cc2CO)c1,inactive,
O=CN1CCN(C(=O)c2ccccc2F)CC1,inactive,
C/C=C/c1ccc([C@H]2[C@@H](CO)N(Cc3ccccn3)[C@H]2CNC(=O)CC)cc1,inactive,
Cc1noc(C)c1NC(=O)Nc1ccc2c(c1)C(=O)N(C)[C@@H]1CC[C@H](CC(=O)N[C@H]3CCN(Cc4ccccc4)C3)O[C@H]1CO2,inactive,
CN[C@H]1C[C@H]2c3[nH]c4ccc(-c5ccc(OC)cc5)cc4c3CCN2C(=O)[C@H]1[C@H](C)O,inactive,
NS(=O)(=O)c1ccc(Nc2nc(-c3cccnc3)cs2)cc1,,34% [at 6 µM] (inactive)
COc1cccc(C(=O)N2C[C@H]3[C@@H](c4ccccc42)[C@H](CO)N3C(C)=O)c1,inactive,
CCCC(=O)Nc1ccc2c(c1)C(=O)N(C)[C@@H]1CC[C@H](CC(=O)NCCN3CCCCC3)O[C@H]1CO2,inactive,
COCC(=O)Nc1ccc2c(c1)C(=O)N(C)[C@@H]1CC[C@@H](CC(=O)NC3CCCC3)O[C@@H]1CO2,inactive,
CNC[C@@H]1Oc2cc(C#CC3CCCCC3)ccc2S(=O)(=O)N([C@@H](C)CO)C[C@@H]1C,inactive,
CCC(=O)N1[C@@H](CO)[C@H](c2ccccc2)[C@@H]1CN(C(C)C)S(C)(=O)=O,inactive,
O=C(Cc1cccnc1)N1[C@@H](CO)[C@@H]2c3ccccc3NC[C@@H]21,inactive,
O=C(C1CCCCC1)N1C[C@@H]2[C@H](c3ccccc31)[C@H](CO)N2Cc1ccccc1Cl,inactive,
CC(C)C(=O)Nc1ccc2c(c1)C(=O)N(C)[C@@H]1CC[C@H](CC(=O)NCC3CC3)O[C@H]1CO2,inactive,
CN1CCN(C(=O)C[C@H]2CC[C@@H]3[C@H](COc4ccc(NC(=O)c5cccs5)cc4C(=O)N3C)O2)CC1,inactive,
CCCNC(=O)C[C@@H]1CC[C@@H]2[C@@H](COc3ccc(NC(=O)Nc4ccccc4F)cc3C(=O)N2C)O1,inactive,
